Source: PubChem
Shown are actives, neighbours in structure and some others; about 2.2% of the full set was active somewhere.
TROY NFkB inh = inhibitors of TROY-dependent NF-kB signaling; Q293 LMP1-TROYcd NF-kB luciferase reporter, 4 h; inhibition, % at 10 µM; actives 0.98% (n = 360,000); AID 1347056;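 active = compounds whose plate-normalised and pattern-corrected inhibition of the luciferase reporter signal at the single screening dose is 50% or more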
TWEAK-Fn14 inh = blocks TWEAK-Fn14 interaction in a reporter cell assay; actives 2% (n = 360,000); TWEAK-stimulated Fn14 reporter cells, luciferase luminescence, 8 h; AID 1159606; inhibition, % at 10 µM; in the data active = inhibition above about 50%
HSP90 inh = inhibitors of HSP90 luciferase refolding in rabbit reticulocyte lysate. luciferase refolding luminescence, 3 h. inhibition, % at 5.6 µM. actives 0.91% (n = 290,000);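 active = inhibition above the screen-wide mean plus 3 SD, computed separately per campaign, cut at about 16% in these data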;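 also: 0% = DMSO wells and 100% = 60 µM geldanamycin wells; inhibitors lower the luminescence because luciferase stays unfolded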
LGR2 antag = inhibitors of bursicon-induced Drosophila LGR2 receptor cAMP signaling | HEK293 LGR2, CRE-luciferase, bursicon-stimulated, 4 h | inhibition, % at 9.99 µM | actives 0.35% (n = 380,000) | AID 720647;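 active = drop in luminescence signal, shown as inhibition above about 50% in the replicate tests, limit read from the data, passing the limit was not always enough; inconclusive = probably only some replicates passing the limit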;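 also: agonist challenge used bursicon conditioned medium at about half maximal strength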
The depositor's hits bear a star; ! = repeats disagree.

How did Cc1ccc(Nc2nc3c(c(=O)[nH]2)CCCC3)cc1 do in these assays?
TROY NFkB inh: -32.6; TWEAK-Fn14 inh: -23.3; HSP90 inh: 0.4; LGR2 antag: -37.1

What do the screens show for `Cc1cc2nc(Sc3c([N+](=O)[O-])nc(C)n3Cc3ccccc3)[nH]c2cc1C`?
TROY NFkB inh: 31.6; TWEAK-Fn14 inh: 83.5*; HSP90 inh: 5.9; LGR2 antag: 14.6

What do the screens show for `CC(=O)Nc1ccc2c(c1)C(=O)N(C)[C@@H]1CC[C@H](CC(=O)NCc3ccccc3)O[C@@H]1CO2`?
LGR2 antag: -1.9

How did CN(C)CC(C(=O)c1ccccc1)c1ccccc1 (stereo not given) do in these assays?
TROY NFkB inh: 32.6; TWEAK-Fn14 inh: 79.0*; HSP90 inh: 0.1

What do the screens show for `CCOc1ccc(N(C)S(=O)(=O)c2ccc(C)c(C(=O)OCC(=O)c3c[nH]c4ccccc34)c2)cc1`?
TROY NFkB inh: 22.7; TWEAK-Fn14 inh: 78.8*; HSP90 inh: 1.9; LGR2 antag: 7.6

Results for C[C@H]1CCCCO[C@@H](CN(C)C(=O)Nc2ccccc2)[C@@H](C)CN([C@@H](C)CO)C(=O)c2cc(NS(=O)(=O)c3cn(C)cn3)ccc2O1 ?
LGR2 antag: 8.8

Results for O=C(C1CC1)N1CCc2cc(Br)cc(S(=O)(=O)NCCCN3CCCCC3)c21 ?
TROY NFkB inh: 3.4; TWEAK-Fn14 inh: -11.3; HSP90 inh: -2.8; LGR2 antag: -3.6

What do the screens show for `CCCCN(Cc1cc2cc(OC)ccc2[nH]c1=O)S(=O)(=O)c1ccc(C)cc1`?
TROY NFkB inh: 46.2; TWEAK-Fn14 inh: 52.1*; HSP90 inh: 2.1; LGR2 antag: 16.1

What do the screens show for `COC(=O)c1c(-c2ccc(C)cc2)csc1NC(=O)Cc1ccc(OC)c(OC)c1`?
TROY NFkB inh: 42.1; TWEAK-Fn14 inh: 57.0*; HSP90 inh: 5.8; LGR2 antag: 6.6

Results for Cc1ccc(C(=O)Nc2ccccc2C(=O)NCc2ccco2)cc1S(=O)(=O)N1CCCCC1 ?
TROY NFkB inh: -27.3; TWEAK-Fn14 inh: 51.7*; HSP90 inh: -2.1

What do the screens show for `Cc1cn([C@@H](CCCCNC(=O)OC(C)(C)C)C(=O)NCCCCCCCCCCC(=O)N2CCN(C(=O)OC(C)(C)C)CC2)nn1`?
TROY NFkB inh: 70.4*; TWEAK-Fn14 inh: 87.7*

What do the screens show for `COc1ccc(-c2[nH]ncc2-c2ccc3c(c2)OCCO3)c(O)c1`?
TROY NFkB inh: 60.9*; TWEAK-Fn14 inh: 77.7*; HSP90 inh: -1.0; LGR2 antag: inconclusive

What do the screens show for `CCCNC(=O)N[C@H]1CC[C@H](CCNS(=O)(=O)c2cccc(F)c2)O[C@H]1CO`?
LGR2 antag: -1.7

What do the screens show for `COc1ccc(C(=O)/C=C/C(=O)N(CC(=O)NC2CCCCC2)Cc2ccc(F)cc2)c(O)c1`?
TROY NFkB inh: 89.5*; TWEAK-Fn14 inh: 84.9*; HSP90 inh: -1.9

How did CC(=O)Nc1ccc(-c2cn3cc(C)ccc3n2)cc1 do in these assays?
TROY NFkB inh: -74.2; TWEAK-Fn14 inh: 3.2; HSP90 inh: 4.1; LGR2 antag: 13.4

What do the screens show for `COc1ccc(NC(=O)N(C)C[C@@H]2Oc3ccc(NS(=O)(=O)c4ccc(F)cc4)cc3CC(=O)N([C@H](C)CO)C[C@H]2C)cc1`?
LGR2 antag: 4.6

Results for O=C(NCCc1cn2ccccc2n1)c1cc(COc2ccc3ncccc3c2)on1 ?
TROY NFkB inh: 40.7; TWEAK-Fn14 inh: 66.2*; HSP90 inh: 2.5; LGR2 antag: 20.0

Results for COc1ccc(C(=O)NCCSc2ccccc2)cc1 ?
TROY NFkB inh: 13.6; TWEAK-Fn14 inh: 60.7*; HSP90 inh: 13.7; LGR2 antag: 26.5

How did CN1C(=O)c2cc(NC(=O)C3CCCC3)ccc2OC[C@@H]2O[C@@H](CC(=O)NCCc3ccncc3)CC[C@H]21 do in these assays?
LGR2 antag: 12.8

Results for COc1cc(C)ccc1OCC(=O)OCC(=O)c1[nH]c(C)c(C(C)=O)c1C ?
TROY NFkB inh: -1.2; TWEAK-Fn14 inh: -8.8; LGR2 antag: 2.7

Results for CCn1c2ccccc2c2cc(/C=N/n3cnnc3)ccc21 ?
TROY NFkB inh: 45.5; TWEAK-Fn14 inh: -44.6; HSP90 inh: -2.8

What do the screens show for `CCc1cc(-c2[nH]ncc2-c2ccc3c(c2)OCO3)c(O)cc1O`?
TROY NFkB inh: 68.3*; TWEAK-Fn14 inh: 92.4*; HSP90 inh: 1.4; LGR2 antag: 40.1

Results for CC(C)NC(=O)c1cc(C(=O)c2cc(Cl)ccc2O)coc1=N ?
TROY NFkB inh: 20.6; TWEAK-Fn14 inh: 68.7*; HSP90 inh: 5.8

Results for O=C(CNC(=O)c1ccco1)Nc1ccc2c(c1)OCCO2 ?
TROY NFkB inh: 70.5*; TWEAK-Fn14 inh: 86.0*; LGR2 antag: 21.9

How did COC(=O)[C@@H]1[C@@H](CO)[C@@H]2Cn3c(ccc(C4=CCCCC4)c3=O)[C@@H]2N1C(=O)C1CCC1 do in these assays?
LGR2 antag: -20.4

How did CCCNC(=O)Nc1ccc2c(c1)C(=O)N(C)C[C@H](OC)[C@@H](C)CN(C(=O)C1CCCCC1)[C@H](C)CO2 do in these assays?
LGR2 antag: 33.5

Results for Cc1ccc(S(=O)(=O)N(C)C[C@H]2Oc3ccc(NC(=O)CCN4CCOCC4)cc3C(=O)N([C@@H](C)CO)C[C@H]2C)cc1 ?
LGR2 antag: 13.0

How did CCCCCn1c2c(c(=N)c3ccccc31)CCC2 do in these assays?
TROY NFkB inh: 15.2; TWEAK-Fn14 inh: 4.0; HSP90 inh: 7.0; LGR2 antag: 13.9

How did CCOC(=O)c1cnc2ccc(C)cc2c1Nc1ccc(N2CCOCC2)cc1 do in these assays?
TROY NFkB inh: 24.7; TWEAK-Fn14 inh: 55.6*; HSP90 inh: -0.5

How did O=C(Nc1ccc2c(c1)OCO2)N[C@H]1CC[C@@H](CCNC(=O)C2CCCC2)O[C@@H]1CO do in these assays?
LGR2 antag: -11.7

What do the screens show for `CC(C)CCn1c(N)c(S(=O)(=O)c2cccs2)c2nc3ccccc3nc21`?
TROY NFkB inh: 86.3*; TWEAK-Fn14 inh: 90.2*; HSP90 inh: 3.4; LGR2 antag: 31.1

How did COc1ccc2nc(NC(=O)CSc3nc4ccccc4o3)sc2c1 do in these assays?
TROY NFkB inh: 68.2*; TWEAK-Fn14 inh: 35.0; HSP90 inh: 13.9

Results for CC(C)c1ccc(Nc2ncc3c(n2)CCN(C(=O)Nc2ccc(F)c(Cl)c2)C3)cc1 ?
TROY NFkB inh: 65.1*; TWEAK-Fn14 inh: 78.1*; LGR2 antag: -8.9

What do the screens show for `CCOC(=O)c1ccc(Nc2nc(C)cc(C)n2)cc1`?
TROY NFkB inh: -54.3; TWEAK-Fn14 inh: 7.7; HSP90 inh: 0.6; LGR2 antag: -18.9

Results for C[C@H]1CN([C@@H](C)CO)C(=O)c2cc(NC(=O)Nc3cccc4ccccc34)ccc2O[C@H]1CN(C)S(=O)(=O)c1ccccc1 ?
LGR2 antag: 16.0

Results for COc1ccc2c3c([nH]c2c1)[C@H](CO)N(C(=O)NC(C)C)CC31CCN(C(=O)c2cccnc2)CC1 ?
LGR2 antag: 3.7

How did COCC#Cc1cnc2c(c1)C(=O)N([C@H](C)CO)C[C@H](C)[C@@H](CN(C)Cc1ccc3c(c1)OCO3)O2 do in these assays?
LGR2 antag: -9.8

Results for CCOC(=O)c1cccc(Nc2nc(-c3cccnc3)nc3ccccc23)c1 ?
TROY NFkB inh: 37.2; TWEAK-Fn14 inh: 68.9*; HSP90 inh: -2.5

Results for CCOC(=O)c1ccc(NC(=O)CCS(=O)(=O)Cc2ccccc2)cc1 ?
TROY NFkB inh: -26.6; TWEAK-Fn14 inh: -1.3; HSP90 inh: 4.6; LGR2 antag: 6.3
